Marburg entry inh: inhibitors of Marburg virus binding or cell entry; 300,000 compounds, 1.8% hits; AID 540276; Potency, µM (titrated, usually from 37.8 µM), for inactives: top-dose activity change, negative = inhibition, hits mostly inhibitors; Marburg virus pseudotyped entry inhibition, cell reporter; calls by dose curve; tested in HEK293 cells; also: potency is read from the fitted curve at half-maximal effect
VACV Venus inh: vaccinia inhibition (Venus reporter); Vaccinia virus Venus reporter expression, fluorescence; Potency, µM (titrated, usually from 36.5 µM), for the others: top-dose activity change, negative = inhibition, hits mostly inhibitors; 330,000 compounds, 0.46% hits; calls by dose curve; tested in A549 cells; also: potency is read from the fitted curve at half-maximal effect; nearly all actives have a fitted effect of over 30% in size
HCMV antiviral: inhibitors of human cytomegalovirus. HFF cells, HCMV-luciferase reporter, 72 h; stronger effect = lower value. activity change, negative = inhibition, % at 57.5 µM. 410,000 compounds, 4.5% hits. AID 1259415; in the data active = activity change below about -60%; inconclusive = no clear call, values can overlap the other calls; inactive = above about -39%
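Cell-based, HFFs, 1000 cells/well, 16 h 37C; cpds in DMSO + HCMV-luc, MOI 1 PFU/cell; 72 h 37C; OneGlo luminescence after 5 min RT; norm. to buffer vs Salinomycin 10uM.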
VACV mCherry inh: inhibitors of vaccinia virus infection (mCherry reporter signal); Vaccinia virus mCherry reporter infection, fluorescence; Potency, µM (series often up to 36.5 µM), for the others: at the highest dose activity change, negative = inhibition, usual class: inhibitors; 310,000 compounds, 0.63% hits; calls by dose curve; tested in A549 cells; also: potency is read from the fitted curve at half-maximal effect; nearly all actives have a fitted effect of over 35% in size
Lassa entry inh: blocks Lassa virus binding to or entry into cells. Lassa virus pseudotype entry inhibition, cell reporter. Potency, µM (doses to about 37.9 µM), for the others: top-dose activity change, negative = inhibition, actives largely listed as inhibitors. 300,000 compounds, 1.2% hits. AID 540256; calls by dose curve; tested in HEK293 cells; also: potency is read from the fitted curve at half-maximal effect; nearly all actives have a fitted effect of over 50% in size
FMDV antiviral: blocks foot and mouth disease virus; FMDV antiviral cell-based qHTS; Potency, µM (highest dose often 57.9 µM), for inactives: top-dose activity change, negative = inhibition, actives largely listed as inhibitors; 410,000 compounds, 1.2% hits; AID 1159524; calls by dose curve; tested in HEK293T cells; also: read-out not given here; potency is read from the fitted curve at half-maximal effect; nearly all actives have a fitted effect of over 45% in size
* hit, by the source's call; i = inactive; ? = inconclusive; / = not tested or not shown; [ ] = another dose, or the depositor's remark. Sampled rows, rich in hits. Any-hit rate of the full collection: about 6.5%. % is scaled to controls: 0 for no effect and ±100 for the full control effect.

SMILES	Marburg entry inh	VACV Venus inh	HCMV antiviral	VACV mCherry inh	Lassa entry inh	FMDV antiviral
Cc1ccc(-c2csc(NC(=O)CSc3nnc4c(n3)[nH]c3ccccc34)n2)cc1	?	?	-26	?	3.2µM*	?
Cc1ccc(C(=O)NCCSc2ccccc2)cc1S(=O)(=O)Nc1ccccc1	23µM*	/	-9	/	?	-6%
CCOC(=O)c1cc(-c2ccccc2)n(CCC(=O)Nc2ccc(C(F)(F)F)cc2)c1C	/	-24%	-98*	-30%	?	?
CCCS(=O)(=O)NC(=O)C1(C)CCN(C(=O)c2cc(C)n(C(C)(C)C)n2)C1 (configuration not stated)	/	-8%	36	5%	/	-12%
CC(C)(C)c1ccc(C(=O)NNc2ncnc3c2cnn3-c2ccc(Cl)cc2)cc1	/	-8%	-36	-19%	?	-13%
COCCNc1nc(NCc2ccc(NC(C)=O)cc2)c2sc(-c3ccccc3)cc2n1	/	11µM*	-98*	?	/	-7%
O=C(Nc1ccc(F)cc1)C1CC(=O)n2cnnc2N1 (configuration not stated)	-3%[46.1 µM]	-8%	-31	i	9%[46.1 µM]	11%
CCCC1OC2C[C@@H]3[C@H]4CCC5=CC(=O)C=C[C@]5(C)[C@H]4C(O)C[C@]3(C)[C@]2(C(=O)CO)O1 (some centres not stated)	/	-28%	/	-26%	/	/
CO[C@H]1[C@H](NC(=O)c2ccco2)c2ccccc2C12CCN(Cc1cccn1-c1ccccn1)CC2	/	-4%	/	-16%	/	1%
O=C(C[N+]12CCCc3cccc(c31)CCC2)c1ccccc1	/	?	/	-11%	/	/
CCOC(=O)c1nc(Nc2ccc(C(=O)OC(C)C)cc2)c2ccccc2n1	0%[46.1 µM]	-17%	-34	-28%	-6%[46.1 µM]	-15%
CC(CC(c1ccccc1)c1ccccc1)NC(C)(C)C (configuration not stated)	/	/	-20	/	/	/
Cn1c(CCN2CCN(c3ccccn3)CC2)nc2cc(NC(=O)COc3ccc(Cl)cc3)ccc21	/	/	-97*	/	/	11µM*
Cc1c(C(=O)NCC2(N3CCOCC3)CCCCC2)cnn1-c1nccc(-c2ccccc2F)n1	/	-3%	/	-19%	/	-16%
O=C(N/N=C/c1cccs1)c1ccc(NC(=O)c2ccccc2Cl)cc1	?	-17%	-65*	i	5%	-13%
O=[N+]([O-])c1cccn2cc(-c3ccc(Br)cc3)nc12	?	-28%	-62*	?	18%	51%
Cc1nc(C2CCC3C4CCC5=CC(=O)CC[C@]5(C)C4CC[C@]23C)cs1 (some centres not stated)	/	/	-91*	/	/	/
O=S1(=O)C=C(Sc2nnc(-c3ccccc3)o2)c2ccccc21	5.8µM*	/	/	/	21µM*	10µM*
COc1ccc(-c2nc3ccccn3c2NCc2ccc3c(c2)OCO3)cc1	-8%	-2%	43	-13%	15%	14%
CCN(CC)S(=O)(=O)c1ccc(NC(=O)c2ccc(Sc3nncn3C)c([N+](=O)[O-])c2)cc1	-4%	?	-81*	?	?	-28%
O=C1c2ccccc2NC(c2ccc3c(c2)OCCO3)N1c1ccc2c(c1)OCCO2 (configuration not stated)	8.9µM*	-11%	-11	/	?	-12%
COc1cc2[nH]c(=O)n(CCCC(=O)NCc3ccc(Cl)cc3)c(=O)c2cc1OC	-3%[46.1 µM]	2%	-1	-17%	-2%[46.1 µM]	5%
CN1CC(c2ccccc2)C2(SC(=S)N(Cc3ccco3)C2=O)C12C(=O)Nc1ccccc12 (configuration not stated)	?	/	-101*	/	?	?
Cc1nc2cc(OC(=O)N(C)Cc3cccc(-c4ccncc4)c3)ccc2s1	/	-17%	/	12%	/	28µM*
CN1C(=O)/C(=C\C(=O)c2cccs2)c2ccccc21	?	-5%	-99*	i	-10%	22µM*
SMILES	Marburg entry inh	VACV Venus inh	HCMV antiviral	VACV mCherry inh	Lassa entry inh	FMDV antiviral
COc1ccc(-c2nc3c(c4c2C[C@H](c2ccccc2)OC4)CN(C(=O)NCc2ccco2)CC3)c(C)c1	-29%[14.2 µM]	/	/	/	-14%[14.3 µM]	/
COc1ccc(N(CC(=O)Nc2cccc(C(C)=O)c2)S(=O)(=O)c2ccccc2)c(OC)c1	?	-23%	-29	?	?	11%
Cc1cc(C)nc(NC(=O)c2ccc(C)o2)n1	/	/	-98*	/	/	-29%
Cc1nnc2ccc(-c3cccc(C(F)(F)F)c3)nn12	/	-14%	-32	-13%	/	-10%
COC(=O)c1c(C)[nH]c(C(=O)COc2ccc3ccc(=O)oc3c2)c1C	/	/	-13	/	/	-43%
Cc1ccc(C)c(NC(=O)C2(C)CC3c4ccccc4C2c2ccccc23)c1 (configuration not stated)	-18%	-1%	-105*	-4%	?	-1%
CCOc1cc(C2C(C(=O)OC)=C(C)NC3=C2C(=O)c2ccccc23)ccc1OC (configuration not stated)	/	-12%	18	-17%	-6%[46.1 µM]	-14%
FC(F)Sc1ccc(NC(=S)NCc2ccccc2)cc1	?	?	-88*	-1%	?	50%
COc1ccc(CCNC(=O)c2ccc(Cn3c(SCc4ccccc4)nc4cccnc43)cc2)cc1	-20%[46.1 µM]	-22%	-7	-16%	/	-28%
COc1ccc(CN(C(=O)c2nsc(Cl)c2Cl)C(C(=O)NC2CCCC2)c2ccc(C)cc2)cc1 (configuration not stated)	?	-18%	?	i	16µM*	13%
CCn1c(-c2ccccc2F)nc2cc(C(=O)NCC3CCOCC3)cc(NC(C)=O)c21	/	-2%	/	-12%	/	-7%
Cc1cccc(N2C(=O)NC(=O)/C(=C\c3cccn3-c3ccc(Cl)cc3)C2=O)c1	?	?	-102*	/	?	10µM*
CCOC(=O)c1cccc(NC(=O)c2cc3c(=O)n(C)c4ccccc4c3n2C)c1	6%[46.1 µM]	-28%	-8	-18%	6%[46.1 µM]	-26%
Cc1ccc(S(=O)(=O)c2nnn3c2nc(NC(C)c2ccccc2)c2sccc23)cc1 (configuration not stated)	/	-16%	-71*	-26%	-6%[46.1 µM]	-30%
COC(=O)[C@@H]1C[C@@]2(O)[C@@H](O)[C@@H](O)[C@@H](O)C[C@H]2N1Cc1cc(OC)cc(OC)c1	/	-12%	-100*	i	/	16%
COc1cc2cc(C(=O)N3CC(COS(C)(=O)=O)c4ccc(O)cc43)[nH]c2c(OC)c1OC (configuration not stated)	?	35µM*	/	?	?	6.3µM*
COc1ccc(OC)c(-c2cc(Cl)c3c(c2)CC(CNC(=O)c2coc4c2C(=O)CCC4)O3)c1 (configuration not stated)	/	3%	/	-10%	/	18%
Cc1cc(C)n(-c2ccc(C(=O)Nc3ccc(C)c(S(=O)(=O)N(C)C)c3)cc2)n1	?	?	-81*	?	?	16µM*
